The results in this text go back to PubChem BioAssay (NCI).

This is part of a sample that, as a whole, favours compounds with a hit. Of some 83,000 tested, about 20% had one in any assay.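 Cell lines were cultured in 96-well plates, exposed to a single compound concentration, and assessed for percent growth 48 hours later.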 Values without a mark were called inactive. Active and inactive are the calls of the source. How the source made its calls: active means growth percent below 10; inactive means the rest.

Holding throughout (assay): NCI-60 one-dose screen, 48 h (100 = growth as untreated, 0 = no growth, -100 = all killed)
What all share (settings): 10 µM unless noted

In assay [1] the test system is HCT-15 colon.
Assay [2] relates to HT29 colon.
For assay [3], the system named is SNB-75 CNS.
In assay [4] the test system is SNB-19 CNS.
Assay [5] concerns U251 CNS.
Assay [6] has as its system PC-3 prostate.
Assay [7] deals with SK-MEL-5 melanoma.
Assay [8] concerns UACC-62 melanoma.
Assay [9] has as its system LOX IMVI melanoma.
The subject of assay [10] is SK-MEL-28 melanoma.
Assay [11] has as its system SK-MEL-2 melanoma.
The test system of assay [12] is EKVX NSCLC.
For assay [13], the system named is SN12C renal.
In assay [14] the test system is UO-31 renal.
Assay [15] concerns TK-10 renal.
Assay [16] deals with ACHN renal.
In assay [17] the test system is CAKI-1 renal.
Assay [18] has as its system A498 renal.
Assay [19] deals with CCRF-CEM leukemia.
The subject of assay [20] is MOLT-4 leukemia.

In the case of `O=C(NCCc1c[nH]c2ccccc12)C1Cc2ccccc2CN1C(=O)c1ccco1` (stereo not given), the growth in assay [1] was 111%; in [2], 114%; in assay [3], 106%; in assay [4], 112%; in assay [5], 98.5%; in assay [6] it was 96.9%. The growth in assay [7] is 95.6%; in [8] it was 93.4%; in assay [9], 94.9%; in assay [10], 116%; in assay [11], 69.5%; in assay [12], 102%. For the same compound, the growth in [13] is 111%; in assay [14] it was 53.5%; in [15] it was 110%; in [16] it was 96.6%; in assay [17], 107%; in [18], 107%. For the same compound, the growth was 81.2% in assay [19] and 77.1% in [20].
For `O=C(/C=C/CN1CCOCC1)Nc1cc2c(Nc3ccc(F)c(Cl)c3F)ncnc2cc1OCCOC(F)F`, the growth in assay [1] is 38.1%; in assay [2] it was 43.3%; in [3] it was 21.5%; in assay [4] it was 70%; in [5], 81.2%; in [6], 46.1%. Besides, the growth is 50.4% in assay [7]; 65.7% in assay [8]; 15.3% in assay [9]; 77.5% in assay [10]; 85.6% in assay [11]; 24.8% in assay [12]. In addition, the growth in assay [13] is 34.4%; in [14] it was 22.9%; in [15] it was 33.9%; in [16], 14.2%; in assay [17] it was 15.9%; in assay [18], -5.14% (active). Moreover, the growth in [19] is 94%; in assay [20], 69.5%.
For `COc1ccc(/C=C(\C#N)c2ccc([N+](=O)[O-])cc2)c2ccccc12`, the growth in assay [1] is 75.7%; in assay [2] it was 76.8%; in assay [3], -16% (active); in assay [4], 24.3%; in [5], 27%; in assay [6] it was 62.5%. Moreover, the growth in assay [7] was 74.9%; in assay [8], 37.1%; in assay [9], 70.2%; in assay [10] it was 59.2%; in assay [11] it was 59.8%; in assay [12] it was 52.9%. For the same compound, the growth in [13] was 41.4%; in assay [14] it was 66.5%; in assay [15] it was 88.1%; in assay [16], 37.9%; in [17], 64.3%; in assay [18] it was 60%. In addition, the growth in [19] was 83%; in assay [20], 88.3%.
For `Nc1nc(-c2cc3ccccc3o2)cc(=O)c(=O)[nH]1`, the growth in assay [1] is 103%; in assay [2], 99.7%; in assay [3], 102%; in assay [4], 86.6%; in [5] it was 91.9%; in assay [6] it was 97.7%. Also, the growth in [7] is 90.4%; in assay [8], 94.6%; in assay [9], 98.6%; in assay [10], 112%; in assay [11], 98.9%; in [12], 99.7%. In addition, the growth in assay [13] is 106%; in assay [14], 110%; in assay [15], 103%; in [16], 94.3%; in assay [17], 91.9%; in [18], 99.2%. The growth in [19] is 84.2%; in [20] it was 96.6%.
For `CCSc1nnc(Nc2ccc(C(C)C)cc2)s1`, the growth in assay [1] is 48%; in [2], 28.9%; in assay [3], 102%; in [4] it was 98.4%; in assay [5] it was 66%; in assay [6], 109%. For the same compound, the growth in assay [7] is 78.9%; in assay [8], 78.1%; in assay [9], 82.5%; in [10], 110%; in [11], 41.3%; in assay [12] it was 80.5%. The growth is 76.7% in assay [13]; 39.5% in assay [14]; 96.1% in assay [15]; 91.1% in assay [16]; 83.7% in assay [17]; 111% in [18]. For the same compound, the growth in [19] is 70.6%; in [20], 66.3%.
On to `CCC(c1ccc(OC)cc1)C(CC)c1ccc(O)c(CN2CCCC2)c1` (stereo not given), for which the growth is 1.62% (active) in assay [1]; 4.26% (active) in assay [2]; 71.5% in assay [3]; 40.6% in assay [4]; 7.11% (active) in assay [5]; 24.4% in assay [6]. The growth in assay [7] is -91.8% (active); in [8], -74.1% (active); in assay [9], -79.1% (active); in assay [10] it was -50.9% (active); in assay [11] it was -37.6% (active); in assay [12] it was 11.3%. Moreover, the growth was 23.3% in assay [13]; 15% in [14]; 54.5% in assay [15]; 39.3% in assay [16]; 32.6% in assay [17]; -5.74% (active) in [18]. Further, the growth is 19.7% in assay [19] and 1.69% (active) in [20].
Take `O=c1[nH]c(CN2CCN(c3ccccc3F)CC2)nc2sc3c(c12)CCC3`: the growth was 112% in assay [1]; 106% in assay [2]; 87.8% in assay [3]; 106% in [4]; 104% in [5]; 102% in assay [6]. The growth in assay [7] is 107%; in assay [8], 91.9%; in assay [9], 99.2%; in assay [10], 117%; in assay [11], 87.6%; in [12], 100%. For the same compound, the growth in assay [13] was 99.7%; in assay [14], 95.2%; in [15], -3.37% (active); in [16] it was 113%; in assay [17] it was 122%; in assay [18] it was 93%. The figures for the growth in assay [19] and in assay [20] were 100% and 99.8%, respectively.
Consider `CCCS(=O)(=O)c1nc(NC2CC2)cc(-c2ccc3c(ccn3C3CC(C)(C)NC(C)(C)C3)c2)n1`, for which the growth in [1] is -71.4% (active); in assay [2], -48% (active); in assay [3], -16.2% (active); in [4], 38.9%; in assay [5] it was -65.5% (active); in assay [6], 17.4%. Further, the growth in assay [7] is 16.2%; in assay [8], -83.1% (active); in assay [9] it was -91.5% (active); in assay [10] it was -59.2% (active); in assay [11] it was 54.5%; in assay [12], 22.6%. In addition, the growth in assay [13] was -77.9% (active); in assay [14], -66.1% (active); in [15], -56% (active); in assay [16] it was -90.3% (active); in assay [17] it was 85.1%; in [18], 108%. Also, the growth in [19] was -13.7% (active); in assay [20], 55.9%.
